Measured values from PubChem BioAssay AID1159580 (chemical genetic matrix, 2015).
Values joined by “and” are separate entries in the source; they are usually repeats but may differ in a detail not shown here. Equal values may be shown once. Among all 5,500 compounds or so, about 2,000 (36%) were called active. Inconclusive results (about 18%) are left out. Cut-off read from the data, not from the text of the source: active = normalized growth mostly below about 0.91 (no sharp cut-off); inconclusive = no clear call, values can overlap the other calls; inactive = mostly above about 0.92. This is one part of the list.

Test: chemical genetic growth profiling, strain panel (AID 1159580);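 note: tested at 20 µM; growth read once vehicle control cultures reached saturation at 30 °C; 1 = growth at the plate median or of vehicle wells; lower values mean less growth of the strain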
Conditions: S. cerevisiae deletion strains, growth OD

Measured: normalized growth

CC1CCc2cc(F)cc3c(=O)c(C(=O)O)cn1c23 (configuration not stated)
inactive: locus YAL013W, strain DEP1, stronger effect = lower value 0.985 | locus YAL021C, strain ccr4, stronger effect = lower value 0.967 | locus YAL026C, strain drs2, stronger effect = lower value 0.981 | locus YAL030W, strain snc1, stronger effect = lower value 0.989 | locus YBL061C, strain skt5, stronger effect = lower value 0.985 | locus YBR009C, strain hhf1, stronger effect = lower value 0.987 | locus YBR021W, strain FUR4, stronger effect = lower value 0.943 | locus YBR023C, strain chs3, stronger effect = lower value 0.975 | locus YBR171W, strain sec66, stronger effect = lower value 0.979 | locus YBR229C, strain ROT2, stronger effect = lower value 0.98 | locus YBR231C, strain swc5, stronger effect = lower value 0.997 | locus YBR279W, strain paf1, stronger effect = lower value 0.985 | locus YCL011C, strain gbp2, stronger effect = lower value 0.988 | locus YCL016C, strain dcc1, stronger effect = lower value 0.977 | locus YCL029C, strain bik1, stronger effect = lower value 0.925 | locus YCL061C, strain MRC1, stronger effect = lower value 0.989 | locus YCL069W, strain vba3, stronger effect = lower value 0.992 | locus YCR088W, strain abp1, stronger effect = lower value 0.999 | locus YDL005C, strain med2, stronger effect = lower value 0.995 | locus YDL035C, strain GPR1, stronger effect = lower value 1 | locus YDL040C, strain nat1, stronger effect = lower value 0.999 | locus YDL074C, strain BRE1, stronger effect = lower value 0.972 | locus YDL101C, strain DUN1, stronger effect = lower value 0.974 | locus YDL134C, strain PPH21, stronger effect = lower value 0.975 | locus YDL185W, strain tfp1, stronger effect = lower value 0.981 | locus YDL192W, strain arf1, stronger effect = lower value 0.967 | locus YDR001C, strain nth1, stronger effect = lower value 0.992 | locus YDR069C, strain doa4, stronger effect = lower value 1 | locus YDR101C, strain arx1, stronger effect = lower value 0.962 | locus YDR137W, strain rgp1, stronger effect = lower value 0.942 | locus YDR150W, strain NUM1, stronger effect = lower value 0.981 | locus YDR159W, strain sac3, stronger effect = lower value 1.01 | locus YDR162C, strain NBP2, stronger effect = lower value 0.991 | locus YDR195W, strain ref2 0.99 | locus YDR297W, strain sur2, stronger effect = lower value 0.997 | locus YDR318W, strain mcm21, stronger effect = lower value 0.97 | locus YDR334W, strain swr1, stronger effect = lower value 0.986 | locus YDR335W, strain msn5, stronger effect = lower value 0.991 | locus YDR388W, stronger effect = lower value 0.952 | locus YDR392W, strain spt3, stronger effect = lower value 0.941 | locus YDR502C, strain sam2, stronger effect = lower value 0.984 | locus YEL003W, strain gim4, stronger effect = lower value 1 | locus YEL037C, strain rad23, stronger effect = lower value 0.993 | locus YEL061C, strain CIN8 (second series), stronger effect = lower value 0.993 | locus YEL061C, strain CIN8, stronger effect = lower value 0.985 | locus YER015W, strain faa2, stronger effect = lower value 0.982 | locus YER016W, strain bim1, stronger effect = lower value 1 | locus YER110C, stronger effect = lower value 0.976 | locus YER111C, strain swi4, stronger effect = lower value 0.984 | locus YER155C, strain BEM2 (second series), stronger effect = lower value 0.994 | locus YER155C, strain BEM2, stronger effect = lower value 0.975 | locus YER167W, strain BCK2, stronger effect = lower value 0.988 | locus YFR010W, strain ubp6, stronger effect = lower value 0.984 | locus YGL078C, strain dbp3, stronger effect = lower value 0.969 | locus YGL086W, strain mad1, stronger effect = lower value 0.987 | locus YGL167C, strain pmr1, stronger effect = lower value 0.993 | locus YGL173C, strain kem1, stronger effect = lower value 0.991 | locus YGL227W, strain vid30, stronger effect = lower value 0.985 | locus YGL240W, strain doc1, stronger effect = lower value 0.991 | locus YGL248W, strain PDE1, stronger effect = lower value 0.984 | locus YGL253W, strain hxk2, stronger effect = lower value 0.995 | locus YGR078C, strain PAC10, stronger effect = lower value 0.974 | locus YGR135W, strain pre9, stronger effect = lower value 0.974 | locus YGR229C, strain SMI1, stronger effect = lower value 1.01 | locus YGR252W, strain gcn5, stronger effect = lower value 1.04 | locus YHR013C, strain ard1, stronger effect = lower value 0.965 | locus YHR027C, strain rpn1, stronger effect = lower value 0.985 | locus YHR030C, strain SLT2, stronger effect = lower value 0.982 and 0.978 | locus YHR079C, strain IRE1 (second series), stronger effect = lower value 0.955 | locus YHR079C, strain IRE1, stronger effect = lower value 0.988 | locus YHR094C, strain hxt1, stronger effect = lower value 0.983 | locus YHR129C, strain ARP1, stronger effect = lower value 0.977 | locus YHR142W, strain chs7, stronger effect = lower value 0.981 | locus YHR200W, strain rpn10, stronger effect = lower value 0.969 | locus YIL066C, strain RNR3, stronger effect = lower value 0.974 | locus YIL073C, strain SPO22, stronger effect = lower value 0.991 | locus YIL125W, strain kgd1, stronger effect = lower value 0.985 | locus YIR030C, strain dcg1, stronger effect = lower value 0.972 | locus YJL092W, strain hpr5, stronger effect = lower value 0.988 | locus YJL095W, strain BCK1 (second series), stronger effect = lower value 0.989 | locus YJL095W, strain BCK1, stronger effect = lower value 0.948 and 0.982 | locus YJL115W, strain asf1, stronger effect = lower value 0.983 | locus YJL129C, strain trk1, stronger effect = lower value 1 | locus YJL134W, strain LCB3, stronger effect = lower value 0.984 | locus YJL154C, strain vps35, stronger effect = lower value 0.991 | locus YJL164C, strain tpk1, stronger effect = lower value 0.988 | locus YJL166W, strain qcr8, stronger effect = lower value 0.981 | locus YJL168C, strain set2, stronger effect = lower value 0.967 | locus YJL187C, strain SWE1 (second series), stronger effect = lower value 0.954 | locus YJL187C, strain SWE1, stronger effect = lower value 0.989 | locus YJR043C, strain POL32, stronger effect = lower value 0.979 | locus YJR066W, strain TOR1, stronger effect = lower value 0.897
